From PubChem
FLuc inh – qHTS Assay for Inhibitors of Firefly Luciferase. Luciferin 4-monooxygenase (Photinus pyralis), P08659. purified firefly luciferase, luminescence, 8 min. 2.2% of 72,000 active. AID 411, 2009. Potency, µM (highest dose often 57.1 µM), actives largely listed as inhibitors; note: nearly all actives have a fitted effect of over 40% in size
Target sequence (P08659 whole entry, looked up): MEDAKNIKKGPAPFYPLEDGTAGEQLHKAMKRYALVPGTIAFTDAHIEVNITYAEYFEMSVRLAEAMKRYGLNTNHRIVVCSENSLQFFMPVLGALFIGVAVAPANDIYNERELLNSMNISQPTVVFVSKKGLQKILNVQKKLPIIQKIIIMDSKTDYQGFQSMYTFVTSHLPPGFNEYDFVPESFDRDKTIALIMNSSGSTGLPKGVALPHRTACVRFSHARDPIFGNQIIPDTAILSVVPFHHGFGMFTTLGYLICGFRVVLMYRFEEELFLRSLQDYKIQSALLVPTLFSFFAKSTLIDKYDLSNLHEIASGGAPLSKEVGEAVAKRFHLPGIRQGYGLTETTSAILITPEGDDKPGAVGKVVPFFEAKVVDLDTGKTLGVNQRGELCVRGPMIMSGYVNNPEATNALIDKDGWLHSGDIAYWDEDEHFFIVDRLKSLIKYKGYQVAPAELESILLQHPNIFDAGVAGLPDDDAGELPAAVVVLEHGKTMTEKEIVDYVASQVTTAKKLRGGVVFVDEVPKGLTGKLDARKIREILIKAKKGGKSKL
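Inhibition of light generation by firefly luciferase from ATP and luciferin was profiled with concentration-response curves per sample, ATP held at 10 uM within the enzyme's linear range. Plates were read by luminescence after an 8-minute ambient incubation.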
PK Bst – Pyruvate Kinase; purified pyruvate kinase, luminescence ATP production; ribose 5-phosphate activator present at AC10; Potency, µM; 1.2% of 51,000 active; in the data active = potency below about 11 µM;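 the screen sought inhibitors and activators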
Epigenetic mod – qHTS Assay for Epigenetic Modulators. mouse C127i GFP locus derepression, cytometry, 30 h. Potency, µM (series often up to 46.1 µM). 0.09% of 68,000 active
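Locus derepression in mouse mammary C127i cells whose integrated CMV-GFP reporter is normally silent; GFP expression after 30 h compound treatment was quantified by counting fluorescent cells.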
HBB splice mod – qHTS Assay for Modulators of Hemoglobin Beta Chain Splicing; 0.06% of 65,000 active; HBB splicing reporter cell assay, activation; EGFP reporter with mutant IVS2-654 intron; response scale: normalised to 500 nM splice-correcting PNA; AID 925, 2007; Potency, µM (doses to about 46.1 µM), actives largely listed as activators
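Compounds were applied for 2 days to HeLa EGFP-654 cells, 500/well in Optimem with 2% FCS. The reporter's EGFP is disrupted by mis-splicing of beta-globin intron IVS2-654. Readout: summed well GFP fluorescence from 488 nm laser scanning; reference was 500 nM antisense […] 654 PNA.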
A number is an active result; - = inactive; ? = inconclusive; . = no result shown; [ ] = dose if it differs, or a comment. Only some compounds are listed: those with a hit (about 2.6% of all), similar ones and a draw of the others. Unless noted, calls come from the whole dose curve; as a rule, active = well fitted curve in the direction sought with a large enough effect; inconclusive = small, poorly fitted or top-dose-only effect, or another doubt; inactive = no such curve, though single readings can be large; an effect the other way counts as inactive or inconclusive.

SMILES | FLuc inh | PK Bst | Epigenetic mod | HBB splice mod
COc1cc(C(=O)Nc2ccc3c(c2)OCCO3)ccc1OC(F)F | 15.8µM | ? | - | -
Cc1ccc(N2C(=O)c3ccccc3C2Nc2ccccc2F)nc1 (stereo unspecified) | - | . | . | -
CC1(C)CNC(=O)c2sc(N3CCCCC3)nc2C1 | 2µM | - | - | -
COc1ccccc1NC(=O)Nc1ccc2c(c1)OCCO2 | 12.6µM | - | - | -
C=C1CC[C@@H](O)C/C1=C/C=C1\CCC[C@]2(C)[C@@H]1CC[C@H]2[C@@H](C)/C=C\[C@@H](C)C(C)C | -[11.4 µM] | . | -[9.22 µM] | .
CSCCNC(=O)c1ccc(C(C)(C)C)cc1 | 12.6µM | ? | - | -
O=C(COC(=O)CCC(=O)c1ccc2c(c1)OCCO2)NCc1ccc2c(c1)OCO2 | 25.1µM | . | - | -
Cc1c(C(=O)O)cnc2cc(-c3ccc(Cl)cc3)nn12 | 12.6µM | . | . | -
Cc1cc(Cc2c(C)c(C)c(Cc3cc(C)cc(C(C)(C)C)c3O)c(C)c2C)c(O)c(C(C)(C)C)c1 | -[11.4 µM] | . | -[9.22 µM] | -[9.22 µM]
COc1ccc(NC(=O)c2ccc3c(c2)OCO3)cc1Cl | 3.16µM | . | - | -
CS(=O)(=O)N1CCC2(CCCN(Cc3cc(C(F)(F)F)cc(C(F)(F)F)c3)C2)CC1 | -[11.4 µM] | . | -[9.22 µM] | -
Cc1ccnc(NC(=O)Nc2cccc(F)c2)c1 | 3.16µM | - | - | .
CO/N=C1/c2cc(OC)ccc2O[C@@H](c2cccc(OC)c2)[C@H]1O | -[11.4 µM] | . | . | -[9.22 µM]
Cc1ccnc(NC(=O)CCC(=O)N(CC(=O)NC(C)(C)C)C2CCCC2)c1 | - | - | - | .
Cc1cc2ncc(C(=O)Nc3ccccc3)c(C)n2n1 | - | - | - | -
CCC12CCCN3CCC4(C(=C(C(=O)OC)C1)Nc1ccccc14)C32 (stereo unspecified) | - | - | - | .
